G9a block = inhibitors of human histone lysine methyltransferase G9a; Q96KQ7; G9a H3K9 monomethylation, AlphaScreen, 2 h; Potency, µM (titrated, usually from 102 µM), actives largely listed as inhibitors; hit rate 8.8% among 350,000; AID 504332; further: nearly all actives have a fitted effect of over 75% in size
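Using a bead-based AlphaScreen, monomethylated H3K9 product from 2 h room-temperature reactions (G9a 20 nM, peptide 500 nM, SAM 20 uM) was detected with 0.5 ug/mL rabbit anti-H3K9me1 antibody.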
HP1b chromo inh = blocks HP1-beta chromodomain binding to methylated histone tails; AlphaScreen HP1-beta / biotin-H3K9me3 peptide binding; P83916; hit rate 0.56% among 390,000; Potency, µM (titrated, usually from 114 µM), most hits filed as inhibitors; further: nearly all actives have a fitted effect of over 70% in size
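Compound inhibition of the preformed complex between 50 nM HP1-beta and 50 nM biotinylated H3K9me3 peptide was read by AlphaScreen. Buffer was PBS pH 7.4 with 0.01% Tween-20. Incubations ran 30 min at room temperature, with 10 ug/mL donor/acceptor beads.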
BAZ2B inh = BAZ2B (human) inhibition; AID 504333; hit rate 4.4% among 360,000; AlphaScreen BAZ2B-H3K14Ac peptide displacement; Potency, µM (doses to about 114 µM), most hits filed as inhibitors; Q9UIF8; further: nearly all actives have a fitted effect of over 60% in size
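AlphaScreen luminescence quantifies BAZ2B engagement of H3K14Ac peptide; the protein and biotinylated peptide are both at 50 nM final, buffer PBS pH 7.4 with 0.01% Tween-20, all steps at room temperature.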
JMJD2A Tudor = JMJD2A Tudor domain (human) inhibition; hit rate 4.4% among 390,000; AlphaScreen JMJD2A-Tudor / H3K4me3 peptide binding; O75164; Potency, µM (highest dose often 114 µM), usual class: inhibitors; further: nearly all actives have a fitted effect of over 50% in size
Target sequence (O75164 whole entry, looked up, the tested form may be a part): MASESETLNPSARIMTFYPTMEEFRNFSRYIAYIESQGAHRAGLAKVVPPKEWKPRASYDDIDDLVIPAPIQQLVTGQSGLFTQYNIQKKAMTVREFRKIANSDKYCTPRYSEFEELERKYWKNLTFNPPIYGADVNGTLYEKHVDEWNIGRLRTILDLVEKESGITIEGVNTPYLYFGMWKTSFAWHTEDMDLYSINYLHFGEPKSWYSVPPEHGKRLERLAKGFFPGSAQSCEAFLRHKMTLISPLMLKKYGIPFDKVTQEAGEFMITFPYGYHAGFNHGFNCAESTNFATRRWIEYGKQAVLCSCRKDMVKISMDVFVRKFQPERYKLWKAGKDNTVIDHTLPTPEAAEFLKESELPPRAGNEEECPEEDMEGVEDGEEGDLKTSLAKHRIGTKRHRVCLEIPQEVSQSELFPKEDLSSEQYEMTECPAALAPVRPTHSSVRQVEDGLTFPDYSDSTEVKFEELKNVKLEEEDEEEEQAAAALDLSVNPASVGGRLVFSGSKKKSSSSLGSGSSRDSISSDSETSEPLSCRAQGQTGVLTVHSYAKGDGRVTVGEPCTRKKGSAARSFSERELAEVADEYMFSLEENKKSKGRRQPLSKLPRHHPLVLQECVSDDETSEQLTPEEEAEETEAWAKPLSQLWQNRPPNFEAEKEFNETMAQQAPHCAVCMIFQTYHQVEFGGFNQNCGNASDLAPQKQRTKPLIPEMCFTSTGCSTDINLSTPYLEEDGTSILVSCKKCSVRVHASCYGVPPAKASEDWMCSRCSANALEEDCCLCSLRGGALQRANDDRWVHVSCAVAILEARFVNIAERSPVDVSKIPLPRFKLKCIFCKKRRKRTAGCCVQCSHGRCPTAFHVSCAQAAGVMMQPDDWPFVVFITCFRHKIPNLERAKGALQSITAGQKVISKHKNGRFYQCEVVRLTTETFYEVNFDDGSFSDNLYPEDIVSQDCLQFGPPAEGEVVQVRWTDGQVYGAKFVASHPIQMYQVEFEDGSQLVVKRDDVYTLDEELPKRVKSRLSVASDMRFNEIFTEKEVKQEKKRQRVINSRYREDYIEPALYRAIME
Sfp PPTase inh = Sfp phosphopantetheinyl transferase inhibition | Q9F4F7 | Biochemical Sfp PPTase activity, qHTS | Potency, µM, usual class: inhibitors | hit rate 3.5% among 310,000 | AID 1490;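 further: the enzyme is Sfp with the accession as filed and its product quenches rhodamine fluorescence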
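Compounds were incubated with enzyme (final 15 nM) for 15 min at room temperature before substrate addition started the reaction. Fluorescence at 525 nm excitation, 598 nm emission was recorded immediately and after 30 minutes.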
PLK1 PBD inh = blocks phosphopeptide binding to human PLK1 polo-box domain. Plk1 PBD binding of FITC phosphopeptide, fluorescence polarization. AID 720504. hit rate 2.8% among 360,000. Potency, µM, usual class: inhibitors. P53350; further: series mostly up to about 57 µM; nearly all actives have a fitted effect of over 65% in size
Of the large screens only hits and unclear results are named; the others gave an inactive call; ! = not confirmed by another sample. An excerpt weighted towards active compounds, which were near 12% of everything screened. The call rests on the fitted dose curve; in most records, active means well fitted curve in the direction sought with a large enough effect; inconclusive means small, poorly fitted or top-dose-only effect, or another doubt; inactive means no such curve, though single readings can be large; an effect the other way counts as inactive or inconclusive.

COc1ccc(OC)c(-n2nnnc2SCC(=O)N2CCN(C(=O)c3ccco3)CC2)c1	G9a block inconclusive, JMJD2A Tudor 20µM, PLK1 PBD inh 17µM
CCc1sc(-c2cc3cccc(OC)c3oc2=O)nc1-c1ccccc1	none (no result: G9a block, BAZ2B inh, Sfp PPTase inh, PLK1 PBD inh)
CCN(CC)S(=O)(=O)c1cc([N+](=O)[O-])ccc1NNC(=O)Nc1ccc(Cl)c(Cl)c1	G9a block 7.94µM, BAZ2B inh 31.6µM, Sfp PPTase inh inconclusive
CCCCN1C(=O)C(NC(C)=O)c2ccccc21 (stereo not given)	G9a block 22µM, Sfp PPTase inh inconclusive
c1ccc(CC2CCN(Cc3ccccn3)CC2)cc1	HP1b chromo inh inconclusive, BAZ2B inh 50µM, JMJD2A Tudor 7.9µM (no result: G9a block)
COc1ccc(-c2nc(NC3=NCCCCC3)sc2C)cc1	G9a block inconclusive, BAZ2B inh inconclusive
CC(=O)c1ccc(OCC(O)CN2CCN(S(=O)(=O)c3c(C)c(C)cc(C)c3C)CC2)cc1 (stereo not given)	G9a block 50µM
Cc1ccc(/C=N/NC(=O)CSc2nnc(-c3ccc(Cl)cc3)n2-c2ccc(Cl)cc2)o1	Sfp PPTase inh inconclusive
CC(OC(=O)c1ccc([N+](=O)[O-])o1)C(=O)Nc1nc(-c2ccc(F)c(F)c2)cs1 (stereo not given)	G9a block 28.2µM, BAZ2B inh inconclusive, JMJD2A Tudor inconclusive (no result: Sfp PPTase inh)
CC(=O)NC(Cc1ccccc1)C(=O)NC1CCN(C(=O)c2ccc([N+](=O)[O-])cc2)CC1 (stereo not given)	PLK1 PBD inh 3.4µM
O=C(O)c1ccccc1-c1cn2cc(Cl)ccc2n1	none
CC1CCN(c2ccc(/C=N\Nc3nncn3N)cc2[N+](=O)[O-])CC1	G9a block inconclusive, BAZ2B inh inconclusive, JMJD2A Tudor inconclusive, Sfp PPTase inh 79µM
O=C(Cc1nc(-c2ccc(Br)s2)cs1)NCCN1CCOCC1	Sfp PPTase inh 50µM
Fc1ccc(NC(=S)Nc2ccc3nccnc3c2)cc1	G9a block 40µM, Sfp PPTase inh inconclusive
COc1ccc2c(C)cc(N3CCCCCC3)nc2c1	G9a block inconclusive, BAZ2B inh 22µM, JMJD2A Tudor 13µM, Sfp PPTase inh inconclusive
Cc1c(Cl)cccc1NC(=O)CCNC(=O)N1CC(=O)Nc2ccccc21	PLK1 PBD inh 27µM
O=C(CCNS(=O)(=O)c1cccc(C(F)(F)F)c1)NCc1ccco1	none (no result: G9a block, BAZ2B inh, Sfp PPTase inh)
O=C(Nc1nc(-c2ccncc2)cs1)c1ccco1	G9a block 35.5µM
O=C(C1=C(O)C(=O)N(CCN2CCOCC2)C1c1cccc(Br)c1)c1cccs1 (stereo not given)	G9a block 56µM
CCOC(=O)c1c(-c2cccs2)csc1NC(=O)CC(C)C	none
c1ccc2c(c1)nc(NC1CCCCC1)c1nncn12	G9a block 45µM
CC(c1ccccc1)n1c(-c2cccs2)nc2c(c(=O)c3ccccc3n2C)c1=O (stereo not given)	BAZ2B inh inconclusive, Sfp PPTase inh 79µM
O=C(Nc1ccc(S(=O)(=O)Nc2nccs2)cc1)c1cc(-c2ccccc2)nc2ccccc12	G9a block 7.9µM, HP1b chromo inh inconclusive, BAZ2B inh inconclusive, JMJD2A Tudor 32µM, PLK1 PBD inh inconclusive
O=Nc1c(-c2c(O)[nH]c3cc(Br)ccc23)[nH]c2ccccc12	G9a block 8.4µM, HP1b chromo inh 4µM, BAZ2B inh 4µM, JMJD2A Tudor 3.2µM
CCOC(=O)c1sc2nccc(N(C)C)c2c1N=CNOC	JMJD2A Tudor 25µM, PLK1 PBD inh 15µM
COc1ccc(C=NNC(=S)NN=Cc2ccc(OC)c(OC)c2)cc1OC	JMJD2A Tudor inconclusive (no result: G9a block, BAZ2B inh, Sfp PPTase inh)
Cc1cccc(C)c1NC(=O)/C(C#N)=C/c1ccc(-c2ccc(C(=O)O)cc2)o1	G9a block 45µM, BAZ2B inh inconclusive
CN(C)c1ccc(NC2=C(Cl)C(=O)c3ccccc3C2=O)cc1	G9a block 2.2µM, HP1b chromo inh 5µM, BAZ2B inh 2.5µM, JMJD2A Tudor 6.3µM, Sfp PPTase inh inconclusive
CCOc1ccc(N(C)S(=O)(=O)c2c[nH]c(C(=O)OC)c2)cc1	none
Cc1csc(=O)n1CC(=O)OCC(=O)Nc1ccc(F)c(F)c1	none (no result: Sfp PPTase inh)
Nc1nc2c(c(=O)[nH]1)C(c1cccc3ccccc13)C1=C(N2)c2ccccc2C1=O (stereo not given)	G9a block 35µM, JMJD2A Tudor inconclusive, Sfp PPTase inh 56µM, PLK1 PBD inh inconclusive
CC1(C)C=Cc2c(c3c(c4c(=O)c(-c5ccc(O)cc5)coc24)OC(C)(C)CC3)O1	G9a block inconclusive, JMJD2A Tudor inconclusive
CC(C)C[C@H]1CN([C@@H](Cc2ccccc2)CN2CCC[C@H]2CN2C(=O)C(=O)NC[C@@H]2Cc2ccc(O)cc2)C(=O)C(=O)N1CCc1ccccc1	none (no result: G9a block, HP1b chromo inh, BAZ2B inh, JMJD2A Tudor, Sfp PPTase inh)
OC[C@H]1O[C@@](CO)(O[C@H]2O[C@H](CO)[C@@H](O)[C@H](O)[C@H]2O)[C@@H](O[C@H]2O[C@H](CO)[C@@H](O)[C@H](O)[C@H]2O)[C@@H]1O	none (no result: G9a block, BAZ2B inh, Sfp PPTase inh)
CCN(Cc1ccccc1)C(c1cc2cc(C)ccc2[nH]c1=O)c1nnnn1CCOC (stereo not given)	G9a block inconclusive, JMJD2A Tudor inconclusive (no result: BAZ2B inh)
Cc1c(-c2ccccc2)sc(N)c1C(=O)N1CCOCC1	G9a block 4µM, HP1b chromo inh inconclusive, Sfp PPTase inh 45µM, PLK1 PBD inh 24µM
COCc1nc2ccccc2n1CCc1ccccc1	none
Cc1cc2c(s1)c1cnn(Cc3ccc(F)c(C)c3)c(=O)c1n2C	none (no result: G9a block, HP1b chromo inh, BAZ2B inh, Sfp PPTase inh, PLK1 PBD inh)
C#CCOCCOCCOCCNc1nc(N2CCOCC2)nc(N2CCN(C(=O)[C@H](CC(N)=O)n3cc([C@@H](N)C(C)C)nn3)CC2)n1	none (no result: G9a block, BAZ2B inh, Sfp PPTase inh)
COc1ccc(C2CC(=O)Oc3c(C(CCN4CCCC(C)C4)c4ccc(N(C)C)cc4)c(OC)cc(OC)c32)cc1 (stereo not given)	HP1b chromo inh 14µM, BAZ2B inh 14µM, JMJD2A Tudor 14µM, Sfp PPTase inh 89µM!
Cn1cc(SCC(=O)N2CCN(c3ccccc3)CC2)c2ccccc21	G9a block 40µM, BAZ2B inh inconclusive, JMJD2A Tudor inconclusive
CCCCCCCc1nc2sc3c(c2c(=O)n1N)CC(C)(C)OC3	none
CCN(CC)CCn1c(-c2ccccc2)nc2c(NCCO)nc(C)nc21	none (no result: G9a block, HP1b chromo inh, BAZ2B inh, JMJD2A Tudor, PLK1 PBD inh)
O=C1COc2ccc(-c3cc(-c4ccccc4)c4c(n3)-c3ccccc3OC4)cc2N1	none (no result: Sfp PPTase inh, PLK1 PBD inh)
Cc1c(NS(=O)(=O)c2ccccc2)cc(Cl)c(O)c1C	G9a block inconclusive, HP1b chromo inh inconclusive, JMJD2A Tudor 89.1µM, Sfp PPTase inh inconclusive
O=C(Nc1cccc(O)c1)c1noc2c1CCCCC2	none
CCOc1ccc(NC(=O)Cn2cc(C(=O)c3ccc(C)c(C)c3)c(=O)c3cc(F)ccc32)cc1	none (no result: Sfp PPTase inh, PLK1 PBD inh)
COc1cc(S(=O)(=O)N2CCN(C(=O)c3ccco3)CC2)ccc1Cl	none
Cc1ccc(CN(C)C(=O)c2ccc(S(=O)(=O)N(C)c3ccccc3)cc2)o1	JMJD2A Tudor inconclusive (no result: Sfp PPTase inh)
Cc1cc(C)n(/N=C/c2cc([N+](=O)[O-])ccc2O)c(=O)c1	G9a block inconclusive, BAZ2B inh 50µM, JMJD2A Tudor inconclusive
O=C1/C(=C/c2cccc(Br)c2)SC(=S)N1/N=C/c1cc([N+](=O)[O-])ccc1O	G9a block 40µM, BAZ2B inh 35µM, JMJD2A Tudor inconclusive, PLK1 PBD inh 19µM

Source: PubChem BioAssay (National Center for Advancing Translational Sciences (NCATS))
